Holding throughout (experiment): DAPPL (digital affinity profiling via proximity ligation, sequencing); 10 mM Tris-HCl pH 7.5, 50 mM NaCl, 1 mM DTT, 4% glycerol, room temperature, 30 min; GST-TFs on glutathione beads, 16-mer random dsDNA library, 0.1% formaldehyde crosslink after washing; high values mean tight binding
Conditions in all cases: protein: recombinant; tags: N-terminal GST; dsDNA, one strand shown

The target of one assay is T1, FLI1 (Homo sapiens, UniProt Q01543 1-452).
T1 sequence: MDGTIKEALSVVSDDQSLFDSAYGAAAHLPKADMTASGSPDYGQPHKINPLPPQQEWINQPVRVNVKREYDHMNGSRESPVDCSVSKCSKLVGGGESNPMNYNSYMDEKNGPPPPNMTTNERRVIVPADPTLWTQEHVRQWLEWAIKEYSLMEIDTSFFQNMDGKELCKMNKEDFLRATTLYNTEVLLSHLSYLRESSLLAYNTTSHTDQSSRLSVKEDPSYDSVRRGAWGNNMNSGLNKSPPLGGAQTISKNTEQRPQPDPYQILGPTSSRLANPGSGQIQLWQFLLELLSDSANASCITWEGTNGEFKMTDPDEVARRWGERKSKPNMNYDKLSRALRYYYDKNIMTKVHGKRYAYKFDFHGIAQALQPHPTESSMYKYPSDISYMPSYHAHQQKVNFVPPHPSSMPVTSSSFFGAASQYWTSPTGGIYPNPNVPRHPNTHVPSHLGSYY
In outline:
(§1)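 Yeast served to express human transcription factors as GST fusions, which were then captured on glutathione beads and labelled with DNA barcodes. Pooled with a tag-only sample, they were incubated with 200 nmole of a 16-mer random double-stranded DNA library for 30 min at room temperature in Tris/NaCl/DTT/glycerol buffer, washed, crosslinked with 0.1% formaldehyde, ligated by proximity, amplified by PCR and sequenced. Dividing each hexamer's read frequency for a factor by its frequency for the tag-only sample gives the binding signal.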

The next assay addresses T2, ELK1 (Homo sapiens, UniProt P19419 1-428).
T2 sequence: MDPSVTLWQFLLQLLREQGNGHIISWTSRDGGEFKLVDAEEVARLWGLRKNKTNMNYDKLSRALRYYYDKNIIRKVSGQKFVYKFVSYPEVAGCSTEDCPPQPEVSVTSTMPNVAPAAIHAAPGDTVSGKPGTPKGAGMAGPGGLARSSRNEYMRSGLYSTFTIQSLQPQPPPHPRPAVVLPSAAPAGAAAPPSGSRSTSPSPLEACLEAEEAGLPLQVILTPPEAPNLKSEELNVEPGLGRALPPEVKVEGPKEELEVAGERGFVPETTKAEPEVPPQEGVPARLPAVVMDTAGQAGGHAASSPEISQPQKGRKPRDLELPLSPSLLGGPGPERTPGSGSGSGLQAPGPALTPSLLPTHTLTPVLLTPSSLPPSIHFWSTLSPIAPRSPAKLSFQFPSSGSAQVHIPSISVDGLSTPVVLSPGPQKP
The procedure, abridged:
as §1

Another assay deals with T3, GABPA (Homo sapiens, UniProt Q06546 1-454).
T3 sequence: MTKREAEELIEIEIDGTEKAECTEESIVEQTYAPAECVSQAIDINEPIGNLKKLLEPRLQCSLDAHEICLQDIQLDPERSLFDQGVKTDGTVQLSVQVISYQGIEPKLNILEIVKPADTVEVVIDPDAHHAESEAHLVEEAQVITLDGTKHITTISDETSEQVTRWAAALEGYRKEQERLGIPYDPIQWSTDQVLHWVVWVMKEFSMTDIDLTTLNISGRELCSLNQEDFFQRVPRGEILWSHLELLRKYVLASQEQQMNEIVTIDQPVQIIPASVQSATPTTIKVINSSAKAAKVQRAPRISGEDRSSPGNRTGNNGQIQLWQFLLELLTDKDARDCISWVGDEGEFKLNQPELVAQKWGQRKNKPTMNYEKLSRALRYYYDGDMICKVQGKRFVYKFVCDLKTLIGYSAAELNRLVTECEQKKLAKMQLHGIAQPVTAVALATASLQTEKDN
The procedure, abridged:
as §1

The target of a further assay is T4, ERG (Homo sapiens, UniProt P11308 1-479).
T4 sequence: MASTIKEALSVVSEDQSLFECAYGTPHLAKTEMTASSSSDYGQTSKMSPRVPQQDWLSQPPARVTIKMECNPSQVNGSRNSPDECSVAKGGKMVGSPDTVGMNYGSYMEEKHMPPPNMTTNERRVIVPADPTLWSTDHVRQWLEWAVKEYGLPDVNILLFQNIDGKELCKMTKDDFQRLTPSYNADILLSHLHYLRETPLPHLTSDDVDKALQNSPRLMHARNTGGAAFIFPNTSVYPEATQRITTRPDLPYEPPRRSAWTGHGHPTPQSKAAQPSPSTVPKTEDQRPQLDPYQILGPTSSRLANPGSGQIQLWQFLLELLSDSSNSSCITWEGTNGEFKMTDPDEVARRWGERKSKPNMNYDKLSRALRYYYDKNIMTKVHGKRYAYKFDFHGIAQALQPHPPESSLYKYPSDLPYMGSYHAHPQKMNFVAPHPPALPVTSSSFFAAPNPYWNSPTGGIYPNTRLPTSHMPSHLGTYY
The procedure, abridged: as §1

The target of a further assay is ELF1 (Homo sapiens, UniProt P32519 1-619). In outline:
as §1

For another assay, the target named is T5, EHF (Homo sapiens, UniProt Q9NZC4 1-300).
T5 sequence: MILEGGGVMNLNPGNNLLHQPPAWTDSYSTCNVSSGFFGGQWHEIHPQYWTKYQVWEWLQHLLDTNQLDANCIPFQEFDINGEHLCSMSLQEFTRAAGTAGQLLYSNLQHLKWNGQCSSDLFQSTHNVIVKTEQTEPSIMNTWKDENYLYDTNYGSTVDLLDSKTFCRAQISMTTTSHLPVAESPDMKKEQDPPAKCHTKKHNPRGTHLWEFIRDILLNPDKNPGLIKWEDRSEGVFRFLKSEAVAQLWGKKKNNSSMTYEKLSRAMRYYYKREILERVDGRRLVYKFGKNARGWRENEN
In outline:
as §1

Another assay concerns the target SPI1 (Homo sapiens, UniProt P17947 1-270). In outline:
as §1

The target of the next assay is SPIB (Homo sapiens, UniProt Q01892 1-262). The procedure, abridged:
as §1

The target in another assay is T6, ELK3 (Homo sapiens, UniProt P41970 1-407).
T6 sequence: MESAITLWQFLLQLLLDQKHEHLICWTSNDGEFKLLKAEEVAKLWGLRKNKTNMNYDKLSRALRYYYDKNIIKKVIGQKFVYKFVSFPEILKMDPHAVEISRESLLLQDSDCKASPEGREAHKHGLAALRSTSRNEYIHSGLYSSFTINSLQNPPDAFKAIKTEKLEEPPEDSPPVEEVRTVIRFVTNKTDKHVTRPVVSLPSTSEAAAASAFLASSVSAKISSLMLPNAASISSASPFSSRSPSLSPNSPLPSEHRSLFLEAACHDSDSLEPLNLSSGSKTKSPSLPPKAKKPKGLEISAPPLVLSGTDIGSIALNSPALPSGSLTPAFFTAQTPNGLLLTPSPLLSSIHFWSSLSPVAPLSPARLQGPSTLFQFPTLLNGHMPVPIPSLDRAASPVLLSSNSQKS
The procedure, abridged: as §1

Chain of SPIB (Q01892 whole entry): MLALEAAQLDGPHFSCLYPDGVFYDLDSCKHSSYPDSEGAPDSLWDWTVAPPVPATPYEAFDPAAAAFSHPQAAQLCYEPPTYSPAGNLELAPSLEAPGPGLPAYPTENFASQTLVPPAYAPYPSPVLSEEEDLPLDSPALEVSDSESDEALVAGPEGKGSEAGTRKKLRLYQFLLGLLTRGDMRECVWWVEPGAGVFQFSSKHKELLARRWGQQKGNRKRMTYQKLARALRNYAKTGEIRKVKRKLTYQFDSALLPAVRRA
Chain of ELF1 (P32519 whole entry): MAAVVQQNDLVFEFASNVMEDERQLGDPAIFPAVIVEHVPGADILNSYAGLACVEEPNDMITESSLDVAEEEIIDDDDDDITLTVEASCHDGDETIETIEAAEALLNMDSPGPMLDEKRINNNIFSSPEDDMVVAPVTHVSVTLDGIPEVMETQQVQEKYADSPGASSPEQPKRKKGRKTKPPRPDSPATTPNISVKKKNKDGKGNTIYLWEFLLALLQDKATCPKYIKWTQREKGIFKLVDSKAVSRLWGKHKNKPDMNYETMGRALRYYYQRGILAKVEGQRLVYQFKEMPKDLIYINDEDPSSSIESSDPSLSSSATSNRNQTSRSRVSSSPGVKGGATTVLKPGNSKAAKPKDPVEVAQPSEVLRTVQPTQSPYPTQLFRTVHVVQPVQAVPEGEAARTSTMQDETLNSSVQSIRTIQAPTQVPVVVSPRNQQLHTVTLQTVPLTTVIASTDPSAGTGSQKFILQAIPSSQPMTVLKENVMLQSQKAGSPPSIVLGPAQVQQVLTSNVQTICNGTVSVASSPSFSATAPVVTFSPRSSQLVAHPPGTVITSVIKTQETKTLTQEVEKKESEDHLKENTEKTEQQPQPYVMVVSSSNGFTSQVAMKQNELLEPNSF

TACGCT: the binding signal with FLI1 was 1.3 fold enrichment (6-mer frequency, TF over GST control); in the assay with ELK1, 1.26 fold enrichment (6-mer frequency, TF over GST control); in the assay with GABPA, 1.4 fold enrichment (6-mer frequency, TF over GST control); in the assay with ERG, 1.34 fold enrichment (6-mer frequency, TF over GST control); with ELF1 it was 1.34 fold enrichment (6-mer frequency, TF over GST control); with EHF, 1.25 fold enrichment (6-mer frequency, TF over GST control). The binding signal in the assay with SPI1 is 1.31 fold enrichment (6-mer frequency, TF over GST control); with SPIB it was 1.18 fold enrichment (6-mer frequency, TF over GST control); with ELK3, 1.36 fold enrichment (6-mer frequency, TF over GST control).
Consider TACTCA, for which the binding signal with FLI1 is 1.14 fold enrichment (6-mer frequency, TF over GST control); in the assay with ELK1, 1.24 fold enrichment (6-mer frequency, TF over GST control); with GABPA it was 1.2 fold enrichment (6-mer frequency, TF over GST control); with ERG, 1.19 fold enrichment (6-mer frequency, TF over GST control); in the assay with ELF1, 1.19 fold enrichment (6-mer frequency, TF over GST control); with EHF, 1.3 fold enrichment (6-mer frequency, TF over GST control). The binding signal was 1.14 fold enrichment (6-mer frequency, TF over GST control) with SPI1; 1.36 fold enrichment (6-mer frequency, TF over GST control) with SPIB; 1.2 fold enrichment (6-mer frequency, TF over GST control) with ELK3.
Take AACCTC: the binding signal with FLI1 was 1.22 fold enrichment (6-mer frequency, TF over GST control); with ELK1, 1.27 fold enrichment (6-mer frequency, TF over GST control); with GABPA, 1.28 fold enrichment (6-mer frequency, TF over GST control); with ERG, 1.23 fold enrichment (6-mer frequency, TF over GST control); with ELF1, 1.29 fold enrichment (6-mer frequency, TF over GST control); in the assay with EHF it was 1.2 fold enrichment (6-mer frequency, TF over GST control). The binding signal in the assay with SPI1 was 1.2 fold enrichment (6-mer frequency, TF over GST control); in the assay with SPIB, 1.19 fold enrichment (6-mer frequency, TF over GST control); with ELK3, 1.23 fold enrichment (6-mer frequency, TF over GST control).
Take ATTCGT: the binding signal was 1.24 fold enrichment (6-mer frequency, TF over GST control) in the assay with FLI1; 1.24 fold enrichment (6-mer frequency, TF over GST control) with ELK1; 1.05 fold enrichment (6-mer frequency, TF over GST control) in the assay with GABPA; 1.15 fold enrichment (6-mer frequency, TF over GST control) with ERG; 1.17 fold enrichment (6-mer frequency, TF over GST control) in the assay with ELF1; 1.08 fold enrichment (6-mer frequency, TF over GST control) with EHF. Further, the binding signal in the assay with SPI1 was 1.11 fold enrichment (6-mer frequency, TF over GST control); with SPIB it was 1.27 fold enrichment (6-mer frequency, TF over GST control); with ELK3, 1.08 fold enrichment (6-mer frequency, TF over GST control).
In the case of ATTGGT, the binding signal is 1.31 fold enrichment (6-mer frequency, TF over GST control) with FLI1; 1.34 fold enrichment (6-mer frequency, TF over GST control) with ELK1; 1.14 fold enrichment (6-mer frequency, TF over GST control) with GABPA; 1.19 fold enrichment (6-mer frequency, TF over GST control) in the assay with ERG; 1.22 fold enrichment (6-mer frequency, TF over GST control) in the assay with ELF1; 1.28 fold enrichment (6-mer frequency, TF over GST control) with EHF. The binding signal in the assay with SPI1 is 1.25 fold enrichment (6-mer frequency, TF over GST control); in the assay with SPIB, 1.33 fold enrichment (6-mer frequency, TF over GST control); in the assay with ELK3, 1.33 fold enrichment (6-mer frequency, TF over GST control).
On to CGCGCT, for which the binding signal in the assay with FLI1 is 1.25 fold enrichment (6-mer frequency, TF over GST control); with ELK1, 1.32 fold enrichment (6-mer frequency, TF over GST control); with GABPA it was 1.13 fold enrichment (6-mer frequency, TF over GST control); in the assay with ERG, 1.13 fold enrichment (6-mer frequency, TF over GST control); with ELF1 it was 1.18 fold enrichment (6-mer frequency, TF over GST control); with EHF, 1.17 fold enrichment (6-mer frequency, TF over GST control). The binding signal with SPI1 was 1.1 fold enrichment (6-mer frequency, TF over GST control); with SPIB it was 1.27 fold enrichment (6-mer frequency, TF over GST control); with ELK3, 1.21 fold enrichment (6-mer frequency, TF over GST control).
Consider CCCGAT, for which the binding signal with FLI1 was 1.29 fold enrichment (6-mer frequency, TF over GST control); in the assay with ELK1, 1.17 fold enrichment (6-mer frequency, TF over GST control); with GABPA, 1.1 fold enrichment (6-mer frequency, TF over GST control); in the assay with ERG it was 1.14 fold enrichment (6-mer frequency, TF over GST control); with ELF1, 1.16 fold enrichment (6-mer frequency, TF over GST control); with EHF it was 1.22 fold enrichment (6-mer frequency, TF over GST control). In addition, the binding signal in the assay with SPI1 was 1.16 fold enrichment (6-mer frequency, TF over GST control); with SPIB, 1.26 fold enrichment (6-mer frequency, TF over GST control); with ELK3, 1.06 fold enrichment (6-mer frequency, TF over GST control).
